# Values without a mark were called inactive. The source made the active and inactive calls.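 How the source made its calls: active means inhibition of the reporter signal at or above 50%; inactive means inhibition below 50%.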
# Assay: inhibitors of poly I:C-induced TLR3 signaling, primary screen, cell-based, poly I:C stimulus, luciferase, 10K MLSCN set (AID 602277)
# Conditions: HEK293-TLR3 RL24 IRF3 luciferase reporter, at 10 µM, stronger effect = higher value
row,SMILES,inhibition
1,Cc1ccc(S(=O)(=O)N2CCOCC2)cc1C(=O)Nc1ccc(-c2cn3ccsc3n2)cc1,-16.4%
2,Cc1ccc(S(=O)(=O)NCCc2ccncc2)cc1,17.1%
3,O=C(NCc1ccco1)C1Cc2ccccc2CN1S(=O)(=O)c1ccccc1F (stereo not given),-0.697%
4,Cc1ccccc1NC(=O)c1c(F)c(F)c(F)c(F)c1F,11.6%
5,CC(C(=O)N1CC2(C)CC1CC(C)(C)C2)N1C(=O)c2ccccc2C1=O (stereo not given),17.3%
6,O=c1c2c3nc4ccccc4nc3n(CC3CCCO3)c2ncn1CCc1ccccc1 (stereo not given),19.1%
7,COC(=O)C1=C(C)NC(=O)C1(NC(=O)c1cccnc1)C(F)(F)F (stereo not given),56.2% (active)
8,CCCn1c2ccccc2c2nnc(SCC(=O)OCC)nc21,25%
9,O=C(Nc1ccc(Cl)cc1C(=O)Nc1ccncc1)c1ccco1,28.5%
10,COCCOC(=O)C1=C(C)N=c2s/c(=C\c3cccs3)c(=O)n2C1c1cccs1 (stereo not given),-16.7%
11,Cc1cc2ncc(C(=O)Nc3ccccc3)c(C)n2n1,-14.2%
12,Cn1c(SC/C=C/c2ccccc2)nnc1-c1cnccn1,-35%
13,CCn1c(=O)n(CC(=O)Nc2cc(OC)ccc2OC)c(=O)c2ccccc21,23.2%
14,CCOC(=O)COc1ccc(S(=O)(=O)N2CCc3ccccc3C2)cc1,23.3%
15,COc1cc(-c2c(C#N)c(N)nc3c2CCCC3)cc(OC)c1OC,26.4%
16,O=C(OCc1cccs1)c1ccccc1NS(=O)(=O)c1ccc2c(c1)OCCO2,-18.1%
17,O=C1NCCCc2c1no[n+]2[O-],6.4%
18,CCOC(=O)c1cc2oc(C)cc2n1CC(=O)OC1CCCCC1,16.4%
19,Cc1cccc(-n2ncc(C#N)c2N)c1,12.7%
20,CC(=O)c1cc(-c2ccccc2)n(CC(=O)N2CCC(N3CCCCC3)CC2)c1C,30.7%

row,SMILES,inhibition
1,CN(C)S(=O)(=O)c1ccc(S(=O)(=O)Nc2ccc3c(c2)oc2ccccc23)cc1,-1.94%
2,CCCCOC(=O)CSc1nc2c(cc1C#N)C(=O)CC(C)(C)C2,-55.1%
3,Cc1ccc(S(=O)(=O)Cc2ccc(C(=O)NCCCN3CCN(C)CC3)o2)cc1,100% (active)
4,Cc1onc(-c2c(Cl)cccc2Cl)c1C(=O)NCCCN1CCOCC1,10.6%
5,O=C(O)C1C2C=CC(O2)C1C(=O)NCc1ccc(Cl)cc1 (stereo not given),5.33%
6,CC(C)OC(=O)CSc1nnnn1-c1ccc2c(c1)OCCO2,-97.9%
7,CCOC(=O)Cc1nn2c(=O)cc(C)nc2s1,11.1%
8,O=C(CSc1ncnc2sc3c(c12)CCCCC3)NCc1ccco1,35.5%
9,CCCn1c(SCC(=O)Nc2cc(C)on2)nc2c1c(=O)n(C)c(=O)n2C,0.557%
10,O=C(CSc1ncnc2ccccc12)N1CCN(c2ccccc2)CC1,15.7%
11,Nc1ncnc2nc(SCCN3CCCCC3)[nH]c12,10.9%
12,CCN(CC)S(=O)(=O)N1CCC(C(=O)NCC2COc3ccccc3O2)CC1 (stereo not given),1.83%
13,Cc1cc(NC(=O)Cn2cnc3c2c(=O)n(C)c(=O)n3C)n(-c2ccccc2)n1,17%
14,O=C(CSc1nnc(Cn2cnc3ccccc32)o1)c1ccccc1,-3.02%
15,O=C(c1nc2n(n1)C(c1ccc(Cl)cc1)C=C(c1ccccc1)N2)N1CCOCC1 (stereo not given),-4.24%
16,N#Cc1cc2sc3nnc(-c4ccncc4)n3c2cc1C#N,-16.8%
17,COC(=O)C(C)Oc1ccc2c3c(c(=O)oc2c1)CCCCC3 (stereo not given),12.4%
18,COc1cccc(-c2cc(C(=O)Nc3cc(C)n(Cc4ccc(Cl)cc4)n3)no2)c1,-60.3%
19,CCn1ncc(C2=NOC(C(=O)NCc3ccc(Cl)cc3)C2)c1C (stereo not given),86.7% (active)
20,CCOC(=O)N1CCN(C(=O)CN(C)S(=O)(=O)c2ccc(OC)c(OC)c2)CC1,20.5%

# Reference: PubChem BioAssay
